Data on 31 compounds can be found in PubChem BioAssay (NCATS).

Common to all, as to experiment: qHTS profiling for inhibitors of Plasmodium falciparum proliferation (AID 504749); note: nearly all actives have a fitted effect of over 60% in size
Conditions in all cases: P. falciparum in erythrocytes, SYBR Green DNA, 72 h; series mostly up to 28.7 µM
(Quantitative high-throughput screening tests each substance at several concentrations.)

One assay relates to CP191. The essentials:
(§1)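 Infected RBCs, 0.3% parasitemia/2.5% Hct final; cpd 72 h, 37 C, 5% CO2; lysis buffer with saponin/triton/SYBR Green I, o/n RT dark; FI 485/535; norm. to artemisinin (0.29 uM) and DMSO.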

The next assay has as its system CP192. Put shortly:
as §1

The next assay has as its system CP194. The essentials: as §1
The subject of another assay is CP201. The essentials:
as §1

A further assay deals with CP203. Put shortly:
as §1

A further assay concerns CP211. The essentials: as §1
In another assay the test system is CP217. Put shortly:
as §1

The subject of another assay is CP237. Put shortly:
as §1

The subject of a further assay is CP238. The essentials: as §1
The test system of another assay is CP215. The essentials: as §1

Records with an inconclusive call do not appear. The source made the active and inactive calls. Calls come from the whole dose curve; as a rule, active = well fitted inhibition curve with a large enough effect; inconclusive = small, poorly fitted or top-dose-only effect; inactive = flat fitted curve, though single readings scatter.
Potency is the fitted concentration of half-maximal effect.

As for `CC[C@H](C)C(=O)O[C@H]1C[C@@H](C)C=C2C=C[C@H](C)[C@H](CC[C@@H]3C[C@@H](O)CC(=O)O3)[C@H]21`, the Potency result with CP191, in the assay on CP192, in the assay on CP194, with CP201, with CP203 and with CP211 was “inactive” in each case. For the same compound, the Potency result with CP217, with CP237 and with CP238 was “inactive” throughout.

Turning to `CCOC(=O)c1ccc(C#Cc2ccc3c(c2)C(C)(C)CCS3)nc1`, the Potency entry in the assay with CP192, in the assay on CP194, in the assay on CP201, in the assay on CP203, with CP215 and with CP217 was “inactive” throughout. Also, the Potency result with CP237 and in the assay with CP238 was “inactive” in each case.

`COc1cc2c(Nc3ccc(Br)cc3F)ncnc2cc1OCC1CCN(C)CC1`: the Potency was 3.16 µM (active) with CP191, 0.447 µM (active) in the assay with CP217, 3.98 µM (active) in the assay with CP237 and 6.31 µM (active) in the assay with CP238. The Potency entry with CP211 was “inactive”.

As to `CN1CCCC(n2nc(Cc3ccc(Cl)cc3)c3ccccc3c2=O)CC1` (stereo not drawn), the Potency result in the assay on CP192, in the assay on CP194, in the assay on CP211 and in the assay with CP238 was “inactive” each time.

Turning to `Oc1c(Cl)cc(Cl)c2cccnc12`, the Potency with CP191 is 11.2 µM (active); in the assay on CP217, 8.91 µM (active); in the assay on CP237 it was 10 µM (active). Also, the Potency result in the assay with CP192 and in the assay with CP201 was “inactive” each time.

Regarding `COC(=O)Nc1nc2ccc(C(=O)c3ccccc3)cc2[nH]1`, the Potency entry in the assay with CP191, with CP192, in the assay on CP194, in the assay with CP201, in the assay with CP211 and in the assay on CP217 was “inactive” throughout. Besides, the Potency result in the assay on CP237 and in the assay with CP238 was “inactive” throughout.

With `CCn1cc(C(=O)O)c(=O)c2cc(F)c(N3CCNCC3)cc21`, the Potency result in the assay with CP191, in the assay on CP192, in the assay with CP201, with CP203, in the assay with CP215 and with CP217 was “inactive” each time. Further, the Potency result in the assay with CP238 was “inactive”.

`CNCC[C@H](Oc1cccc2ccccc12)c1cccs1`: the results for the Potency with CP191 and in the assay with CP237 were 11.2 µM (active) and 10 µM (active), respectively. Also, the Potency entry with CP201 and in the assay with CP211 was “inactive” throughout.

For `COc1cccc(N(C)C(=S)Oc2ccc3c(c2)CCCC3)n1`, the Potency result in the assay on CP192, in the assay on CP211, in the assay with CP217, with CP237 and with CP238 was “inactive” throughout.

Consider `CCc1cc(C(N)=S)ccn1`, for which the Potency entry in the assay with CP191, with CP192, with CP194, with CP203, in the assay with CP211 and in the assay with CP215 was “inactive” each time. Further, the Potency result with CP217, in the assay with CP237 and in the assay with CP238 was “inactive” throughout.

For `O=C(O)c1cn(C2CC2)c2cc(N3CCNCC3)c(F)cc2c1=O`, the Potency result with CP191 and in the assay on CP217 was “inactive” throughout.

`N[C@@H](Cc1ccc(O)c(O)c1)C(=O)O`: the Potency entry in the assay on CP192, with CP194, in the assay with CP201, in the assay on CP203, in the assay with CP211 and in the assay with CP215 was “inactive” each time.

Turning to `O=c1oc2c(O)c(O)cc3c(=O)oc4c(O)c(O)cc1c4c23`, the Potency result with CP191 and in the assay on CP203 was “inactive” in each case. For the same compound, the Potency with CP237 was 2 µM (active).

Turning to `COc1c(N2CCNC(C)C2)c(F)cc2c(=O)c(C(=O)O)cn(C3CC3)c12` (stereo not drawn), the Potency entry with CP191, in the assay with CP192, with CP201, in the assay on CP203, with CP211 and with CP215 was “inactive” each time. For the same compound, the Potency entry in the assay with CP217, with CP237 and in the assay on CP238 was “inactive” throughout.

Take `CCOc1cc(N)c(Cl)cc1C(=O)NCC1CN(Cc2ccc(F)cc2)CCO1` (stereo not drawn): the Potency is 3.98 µM (active) with CP191; 12 µM (active) in the assay on CP194; 12 µM (active) in the assay on CP211; 10.7 µM (active) with CP215; 4.47 µM (active) with CP217; 11.2 µM (active) in the assay with CP237. In the assay on CP238, the Potency was 11.2 µM (active).

Turning to `CN(C)c1ccc(C(=C2C=CC(=[N+](C)C)C=C2)c2ccc(N(C)C)cc2)cc1`, the Potency in the assay with CP191 is 0.178 µM (active); in the assay with CP192, 0.757 µM (active); in the assay with CP194 it was 0.953 µM (active); in the assay with CP201, 1.2 µM (active); in the assay on CP211 it was 0.151 µM (active); with CP215, 1.51 µM (active). For the same compound, the Potency is 0.251 µM (active) in the assay on CP217, 0.199 µM (active) in the assay with CP237 and 0.398 µM (active) with CP238.

`O=C(O)c1cc(=O)[nH]c(=O)[nH]1`: the Potency result with CP191, in the assay on CP194, in the assay on CP201, in the assay with CP203, in the assay with CP211 and in the assay with CP215 was “inactive” each time. Besides, the Potency result in the assay on CP217, in the assay with CP237 and in the assay with CP238 was “inactive” throughout.

On to `CCN(C)C(=O)Oc1cccc([C@H](C)N(C)C)c1`, for which the Potency result in the assay on CP191, in the assay with CP192, in the assay on CP194, with CP201, in the assay with CP211 and in the assay with CP215 was “inactive” each time. The Potency entry in the assay with CP217, in the assay with CP237 and with CP238 was “inactive” throughout.

For the compound `CCCCOc1ccc(CC(=O)NO)cc1`, the Potency in the assay on CP191 is 2.24 µM (active); in the assay on CP192, 4.05 µM (active); in the assay with CP203, 3.61 µM (active); with CP211 it was 2.56 µM (active); with CP237 it was 4.47 µM (active).

Turning to `CC(C)(C)C(=O)OCOP(=O)(COCCn1cnc2c(N)ncnc21)OCOC(=O)C(C)(C)C`, the Potency result in the assay on CP194, with CP201 and in the assay with CP211 was “inactive” in each case.

For `CC(N)C12CC3CC(CC(C3)C1)C2` (stereo not drawn), the Potency result in the assay with CP191, in the assay with CP201 and in the assay with CP217 was “inactive” each time. For the same compound, the figures for the Potency with CP203 and in the assay on CP237 were 12 µM (active) and 5.62 µM (active), respectively.

Regarding `Cc1oc(=O)oc1CN1CCN(c2cc3c(cc2F)c(=O)c(C(=O)O)c2n3C(C)S2)CC1` (stereo not drawn), the Potency is 12.6 µM (active) in the assay on CP191, 11.2 µM (active) in the assay on CP217, 10 µM (active) with CP237 and 6.31 µM (active) in the assay on CP238.

In the case of `COc1cc([C@@H]2c3cc4c(cc3[C@H](O)[C@H]3COC(=O)[C@H]23)OCO4)cc(OC)c1OC`, the Potency is 3.55 µM (active) in the assay on CP191, 12 µM (active) in the assay on CP203, 13.5 µM (active) with CP215 and 3.16 µM (active) with CP237.

`CNNCc1ccc(C(=O)NC(C)C)cc1`: the Potency entry in the assay on CP192, in the assay on CP194, in the assay with CP203, in the assay with CP211, in the assay with CP215 and in the assay with CP217 was “inactive” each time. Further, the Potency result in the assay with CP237 and with CP238 was “inactive” in each case.

Regarding `CCn1cc(C(=O)O)c(=O)c2cc(F)c(N3CCN(C)CC3)cc21`, the Potency entry in the assay on CP192, in the assay with CP194, in the assay on CP201 and with CP238 was “inactive” in each case.

As for `C[C@@H](NCCCc1cccc(C(F)(F)F)c1)c1cccc2ccccc12`, the Potency was 13.5 µM (active) in the assay on CP194; 15.1 µM (active) with CP201; 10.7 µM (active) in the assay on CP203; 13.5 µM (active) in the assay on CP211; 10.7 µM (active) with CP215; 7.94 µM (active) in the assay with CP217. For the same compound, the Potency is 3.55 µM (active) in the assay on CP237 and 11.2 µM (active) with CP238.

As for `CNC(=O)c1cc(Oc2ccc(NC(=O)Nc3ccc(Cl)c(C(F)(F)F)c3)cc2)ccn1`, the Potency in the assay with CP192 is 10.7 µM (active); with CP194, 10.7 µM (active); in the assay on CP211, 12 µM (active); in the assay with CP215, 15.1 µM (active); with CP237 it was 11.2 µM (active); with CP238, 10 µM (active).

For the compound `COC(=O)Nc1nc2ccc(Sc3ccccc3)cc2[nH]1`, the Potency result with CP191, in the assay with CP194, with CP201, in the assay with CP203, in the assay on CP211 and with CP215 was “inactive” in each case. Moreover, the Potency entry in the assay with CP217, in the assay with CP237 and with CP238 was “inactive” each time.

`C1CCC(C(CC2CCCCN2)C2CCCCC2)CC1` (stereo not drawn): the Potency with CP191 is 11.2 µM (active); in the assay with CP194, 15.1 µM (active); in the assay on CP217, 10 µM (active); with CP237 it was 7.94 µM (active).

On to `CCCCCCNC(=O)n1cc(F)c(=O)[nH]c1=O`, for which, in the assay with CP211, the Potency is 16.9 µM (active).

Regarding `CCOC(=O)c1ccc(OC(=O)CCCCCN=C(N)N)cc1`, the Potency result in the assay with CP192, in the assay on CP194, in the assay with CP201, in the assay on CP203, in the assay on CP211 and in the assay with CP215 was “inactive” each time. In addition, the Potency result with CP217, in the assay on CP237 and in the assay with CP238 was “inactive” each time.
